Reference: PubChem BioAssay AID463115 (University of Pittsburgh Molecular Library Screening Center, 2010)
The campaign covered roughly 220,000 compounds. About 130 (0.059%) were called active. This is one part of a sample in which actives are shown more often than they occur. A number with no mark means an inactive call. Cut-off read from the data, not from the text of the source: active = inhibition above about 25%; inactive = the rest.

molecular target: Furin (Homo sapiens) (UniProt P09958); test: furin protease activity blockers – biochemical, fluorescence intensity, primary screen (AID 463115); details: purified furin, fluorogenic substrate cleavage, stronger effect = higher value; at 30 µM unless noted
Sequence (P09958 108-714 limits assumed): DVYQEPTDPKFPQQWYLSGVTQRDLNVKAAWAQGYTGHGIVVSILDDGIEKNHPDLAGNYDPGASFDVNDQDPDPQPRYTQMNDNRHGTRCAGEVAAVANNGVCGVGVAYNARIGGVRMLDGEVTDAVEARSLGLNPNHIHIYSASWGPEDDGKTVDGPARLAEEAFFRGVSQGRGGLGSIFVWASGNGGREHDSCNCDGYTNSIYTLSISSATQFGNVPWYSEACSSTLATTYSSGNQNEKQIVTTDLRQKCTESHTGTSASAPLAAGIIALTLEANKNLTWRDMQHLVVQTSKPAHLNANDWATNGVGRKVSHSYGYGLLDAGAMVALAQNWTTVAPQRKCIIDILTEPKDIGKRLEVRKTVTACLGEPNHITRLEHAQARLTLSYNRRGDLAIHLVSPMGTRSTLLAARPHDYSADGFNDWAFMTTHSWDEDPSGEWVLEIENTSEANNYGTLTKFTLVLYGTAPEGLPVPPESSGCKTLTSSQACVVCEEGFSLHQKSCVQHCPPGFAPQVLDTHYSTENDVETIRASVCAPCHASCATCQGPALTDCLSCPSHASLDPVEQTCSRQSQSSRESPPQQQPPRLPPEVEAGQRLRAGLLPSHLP

Row | Structure (SMILES) | inhibition
1 | OC(CNCC1CCCO1)Cn1c2ccc(Br)cc2c2cc(Br)ccc21 (stereo not given) | 31.4% [at 20 µM] (active)
2 | CCOc1ncccc1C(=O)OCC(=O)NC1CC1 | -17.7%
3 | O=C(NCc1ccco1)C(=O)c1cn(CC(=O)N2CCCCCC2)c2ccccc12 | -16.3%
4 | Cc1ccc(-n2nc3cc(C)c(NC(=O)c4cccnc4)cc3n2)cc1 | 34.8% [at 20 µM] (active)
5 | O=C(/C=C/c1ccc(Cl)cc1)Nc1ccc(Br)cn1 | -19.6%
6 | NNC(=O)c1cnn(-c2ccccc2)c1C(F)(F)F | -29%
7 | CCOc1ccc(Oc2nc(C)cc(OC)n2)nn1 | -13.8%
8 | CC(NC(=O)C(C)(C)C)C(c1cccs1)N1CCN(Cc2ccccc2)CC1 (stereo not given) | -27.5%
9 | Cn1c(=O)c2c(ncn2CC(COCc2ccccc2Cl)OCc2ccccc2Cl)n(C)c1=O (stereo not given) | -9.34% [at 20 µM]
10 | O=C(c1cccc([N+](=O)[O-])c1)N1CCN(C(=O)c2ccco2)CC1 | -10.7%
11 | COC(=O)/C=C/C(=O)NCc1ccco1 | -23.2% [at 20 µM]
12 | Cc1nc2sc(C(c3ccco3)N3CCC4(CC3)OCCO4)c(O)n2n1 (stereo not given) | -16.3% [at 20 µM]
13 | O=C(NN1C(=O)C2C(C1=O)C1C=CC2C12CC2)c1ccccc1Cl (stereo not given) | -7.61%
14 | CCC1C=C(c2ccccc2)C=CN=C1N(CC)CC (stereo not given) | -18.4%
15 | Cn1c(=O)n(C)c2cc(NS(=O)(=O)c3ccc(F)cc3)ccc21 | -20.7%
16 | CSc1nc(C)nc(C2CC2)c1C#N | -16.6%
17 | CN(C)/N=C/c1cn(-c2ccccc2)nc1-c1cccnc1 | 1.34%
18 | Cc1cc(OC(=O)c2ccccc2Cl)ccc1N1C(=O)CCC1=O | -16%
19 | CN(C)c1ccnc2sc3c(=O)n(-c4ccc(Cl)cc4)cnc3c12 | -7.85% [at 20 µM]
20 | OCCC1CN(Cc2cccn2-c2nccs2)CCN1CCc1ccccc1 (stereo not given) | -12.8%
21 | O=C1CCCC(O)=C1C=NCCc1ccccc1 | -20.8%
22 | Cc1cc(C)n(-c2nnc(C)n2NC(=O)c2cccc(Cl)c2)n1 | -15.9% [at 20 µM]
23 | C=C(C)C1CC=C(C)/C(=N/NC(=O)CCCNc2cccc(C)c2)C1 (stereo not given) | -8.06%

Row | Structure (SMILES) | inhibition
24 | CCCC(=O)NC(C)C(c1cccs1)N1CCN(c2ccccc2)CC1 (stereo not given) | 25.4% [at 20 µM] (active)
25 | NNc1nc2c(Cl)cccc2s1 | -15.9%
26 | CCC(=O)Nc1nc2ccccc2n1Cc1ccccc1C | -19.3%
27 | Cc1ccc(C2(C(F)(F)F)N=C3Sc4cc(C)cc(C)c4N3C(=O)N2)cc1 (stereo not given) | -11.5% [at 20 µM]
28 | CC(C)c1cc(C(N)=O)c(NC(=O)c2cccc(COc3ccc(Br)cc3)c2)s1 | -15.1% [at 20 µM]
29 | CCC(CC)c1nnc(NC(=O)c2nn(C)c(=O)c3ccccc23)s1 | -10.6%
30 | Cc1cccc(-n2c(SCC(=O)Nc3cccc(S(=O)(=O)NC4=NCCCCC4)c3)nc3ccccc3c2=O)c1C | -12.8%
31 | CC(C)(O)C#Cc1ncc(C(F)(F)F)cc1Cl | -28.4%
32 | Cc1nc2ccccn2c1C(=O)NN=C1CCN(C)CC1 | -16.6%
33 | CCCNS(=O)(=O)c1ccc(CCC(=O)N2CCCC2)cc1 | -15.5%
34 | Cc1nnc(SCC(=O)NC2CCCC2)s1 | -7.06% [at 20 µM]
35 | CC1=NN(C(=O)Cc2ccc(C)cc2)C(O)(c2cccnc2)C1 (stereo not given) | -14% [at 20 µM]
36 | Oc1ccccc1N1CCN(C(=S)NCc2ccccc2)CC1 | -19.1%
37 | Cc1ccc(-c2cc(C(F)(F)F)n3ncc(C(=O)N4CCCCC4c4cccnc4)c3n2)cc1 (stereo not given) | -31.6%
38 | O=C(Nc1ccccc1C(=O)N1CCOCC1)c1ccc(Cl)cc1 | -16.3%
39 | CC1CN(S(=O)(=O)c2ccc(C(=O)NN3CCN(C)CC3)cc2)CC(C)O1 (stereo not given) | -23.8%
40 | CC(=O)c1sc(NC(=O)c2cccc3ccccc23)nc1C | -10.7% [at 20 µM]
41 | CC1(C)CC(=O)C(CC(=O)N2CCC(Cc3ccccc3)CC2)C(=O)C1 | -13%
42 | CSc1nnc(SCc2nc3sc(C(=O)O)c(C)c3c(=O)[nH]2)s1 | -6.65%
43 | O=C1CC(Cc2ccc(Cl)cc2)C(=O)N1c1cc(Cl)ccn1 (stereo not given) | 7.89%
44 | CCOC(=O)Cn1c(=O)oc2cc(S(=O)(=O)NCC3CCCO3)ccc21 (stereo not given) | -8.46%
45 | COc1cc(/C=N\NC(=O)c2nonc2N)c(OC)cc1Br | -19.8%
